Data on seven compounds can be found in PubChem BioAssay.

Molecules are shown by their SMILES. Several values for one entry are separate records, joined by “and”; a condition that tells them apart may be missing. Equal entries are not always repeated. Results filed as inconclusive are left out. For part of these data: Measured potencies and affinities stand elsewhere. Activity calls are given as the source filed them.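 Rule for the calls, unless noted: active = compounds killing one labelled cell type while sparing the other, by normalised counts and ratio limits, not self-fluorescent; inactive = the rest.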

By viability is commonly meant a per cent measure of how many cells are alive, often set against a control. Usually remaining activity stands for the signal under treatment as a percentage of the control signal. What is called inhibition is the change of the read-out against control, counted positive when it falls.

A short description of assay [1]: hESC survival regulators, cell-based (AID 493140; call rule not given here;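 note: cells exposed to compounds for four days before counting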). The settings on record: human embryonic stem cell survival screen; stronger effect = higher value.
Assay [2] is described as follows: liver-stage malaria parasite growth inhibition, primary screen, cell-based, HepG2, luciferase luminescence, HepG2 viability (AID 624349; in the data active = parasite load remaining mostly below about 12%, no sharp cut-off; inactive = mostly above about 10%;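 note: 100% = mean of DMSO negative control wells on the same plate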). The settings on record: P. berghei liver stage in HepG2, luciferase luminescence, concentration not given here; parasite load remaining: stronger effect = lower value; viability: measured here: HepG2 viability without parasites.
The nature of assay [3]: differential killing of epithelial or mesenchymal cells, primary screen, imaging, PC-3E GFP, TEM4-18 mCherry, co-culture (AID 1345086).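 For all read-outs here: cells exposed to compound for 72 h before imaging.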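 For red/green cell ratio (normalised): normalised mesenchymal count divided by normalised epithelial count so high means epithelial killing.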 The following applies: imaging cell counts, at 1 µM; for red/green cell ratio (normalised): actives lie on both sides, counts scaled to control wells, 1 = unselective.
Assay [4] has as its system Aerobactin synthetase IucA (Klebsiella pneumoniae). Briefly: IucA aerobactin synthetase inhibitors, biochemical, Tocris library, absorbance (AID 1345561; call rule not given here;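 note: 100% = enzyme without compound and 0% = no enzyme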). The following applies: purified IucA enzyme assay, absorbance (OD) read-out; stronger effect = lower value;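 tested at 8 µM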.
Assay [5] in a line: growth inhibition of DIPG glioma cells, dose response, cell-based, SU-DIPG-XVII, MIPE5.0, CellTiter-Glo, qHTS (AID 1347060; cut-off not given, nearly all actives have AC50 up to about 26 µM). The settings on record: SU-DIPG-XVII viability, CellTiter-Glo ATP luminescence. (In ATP-based viability assays light output follows the ATP content of the culture.)
The nature of assay [6]: growth inhibition of DIPG glioma cells, dose response, cell-based, SU-DIPG-XIII, MIPE4.0, CellTiter-Glo, qHTS (AID 1347061; cut-off not given, nearly all actives have AC50 up to about 37 µM;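 note: cells exposed to compound for 48 hours before readout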). The following applies: SU-DIPG-XIII viability, CellTiter-Glo ATP luminescence.
The nature of assay [7]: viability loss in pontine glioma line – cell-based, SU-DIPG-XXV, MIPE5.0, CellTiter-Glo, qHTS, dose response (AID 1347065; cut-off not given, nearly all actives have AC50 up to about 26 µM;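 note: cells exposed to compound for 48 hours before ATP readout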). The following applies: CellTiter-Glo ATP luminescence.
The nature of assay [8]: SU-DIPG-VI glioma cell viability, MIPE4.0 library, CellTiter-Glo luminescence, qHTS (AID 1347066; cut-off not given, nearly all actives have AC50 up to about 30 µM;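 note: cells exposed to compound for 48 hours before readout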). The settings on record: CellTiter-Glo ATP luminescence.
The nature of assay [9]: JHH-DIPG-1 glioma cell viability, MIPE5.0 library, CellTiter-Glo luminescence, qHTS (AID 1347067; cut-off not given, nearly all actives have AC50 up to about 26 µM;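 note: cells exposed to compound for 48 hours before readout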). The following applies: JHH-DIPG-1 glioma viability, CellTiter-Glo ATP luminescence.
The nature of assay [10]: SU-DIPG-XXV glioma cell viability, MIPE5.0 library, qHTS (AID 1347068; cut-off not given, nearly all actives have IC50 up to about 30 µM). For orientation: Quantitative high-throughput screening tests each substance at several concentrations.
Assay [11] in a line: sensitizers of A549 cells to miR-34 induction, primary screen, imaging, A549 dox-inducible miR-34, nuclei and caspase counts (AID 1347080;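 active = compounds whose cell count with miR-34 switched on is under 0.7 times the count with it off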). The settings on record: A549 miR-34 inducible, Hoechst nuclei count, 48 h.
The nature of assay [12]: survival rescue of mitochondrial mutant cells in low glucose, primary screen, MELAS cybrids, Rieske KO mouse fibroblasts, CellTiter-Glo (AID 1508586;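 active = mean z-score across replicates of 1.96 or higher in either the MELAS or the Rieske mutant cell line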;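 note: z relative to plate mean and SD of compound and empty wells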).
Assay [13] in a line: viability rescue of complex I mutant cybrids, primary screen, cell-based, galactose medium, ATP luminescence (AID 1645843;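 active = z-score of at least 1.8 in each of two replicates, scored against plate mean and spread of sample wells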;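 note: positive z means more ATP and so rescue of galactose-driven cybrid death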). The settings on record: complex I mutant cybrid cells, 72 h, stronger effect = higher value.
The nature of assay [14]: polyglutamine-triggered caspase-3 activation inhibitors, cell-based (AID 1583). The settings on record: polyglutamine-induced caspase-3 activation, cell assay; stronger effect = higher value;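 tested at 10 µM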.
Assay [15] can be described thus: suppressors of polyQ aggregation in yeast, 75Q-TubU reporter (AID 1593). The following applies: Yeast 75Q polyglutamine aggregation reporter.
The nature of assay [16]: rescue of polyQ-huntingtin neuronal dysfunction in worms, whole organism, C. elegans mechanosensory neurons, N-terminal huntingtin (AID 1599). The following applies: touch response, stronger effect = higher value.
A short description of assay [17]: inhibitors of mitochondrial cytochrome c release, biochemical, purified mitochondria (AID 1603).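 Note: mouse liver mitochondria challenged with calcium chloride; signal normalized to the plate average as 100%.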 The settings on record: stronger effect = lower value.
The nature of assay [18]: inhibitors of polyQ protein aggregation (AID 1604). The settings on record: polyglutamine-induced protein aggregation inhibition assay; stronger effect = higher value; tested at 2.5 µM.
Assay [19] can be described thus: enhancers of glutamate uptake in motor neurons, MN-1 cell line (AID 1612).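 Note: tested at 1 µM final; 0% = mean of DMSO vehicle wells on each plate; positive means more glutamate uptake than control and negative means less.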 The following applies: MN-1 motor neuron cells, stronger effect = higher value.
Assay [20] in a line: suppressors of polyglutamine aggregation in yeast, 75Q-TubH (AID 1616). The following applies: S. cerevisiae 75Q-TubH polyglutamine aggregation suppression; stronger effect = higher value.
Where [21] appears, read: measured here: epithelial PC-3E GFP cell survival.
Setting [22] is: measured here: mesenchymal TEM4-18 mCherry cell survival.
[23] abbreviates: stronger effect = lower value, cell number ratio, induced over uninduced.
Where [24] appears, read: measured here: relative caspase fold change +Dox/-Dox.
Setting [25] is: measured here: total cells with miR-34 induction, stronger effect = lower value.
Where [26] appears, read: measured here: total cells without miR-34 induction.

On to `O=c1c(O)c(-c2ccc(O)cc2)oc2cc(O)cc(O)c12`, for which the survival in assay [1] was 7.5 (inactive). The parasite load remaining in [2] is 80.6% (inactive). In assay [2], this compound registered a viability of 69.5%. Moreover, the red/green cell ratio (normalised) in [3] is 1 (inactive). For the same compound, the normalised cell number in assay [3] (setting [21]) and in assay [3] (setting [22]) was 1.03 each time. Further, the remaining activity in assay [4] was 107% (inactive). Also, the outcome in assay [5], in assay [6], in [7], in [8], in [9] and in [10] was inactive. For the same compound, the fold change in [11] (setting [23]) was 0.974 (inactive) and 0.869 (inactive) and 0.836 (inactive); in assay [11] (setting [24]), 0.804 and 0.921 and 1.47. For the same compound, the cell count in assay [11] (setting [25]) is 9050 and 8750 and 6630; in [11] (setting [26]), 9290 and 10100 and 7930. The z-score is -0.357 (inactive) in assay [12] (MELAS cybrid survival, CellTiter-Glo 48 h, stronger effect = higher value); 0.291 in assay [12] (Rieske KO mouse fibroblast survival, CellTiter-Glo 72 h); -0.765 (inactive) in assay [13].

Take `CC(CC(=O)N1C(=O)OC[C@H]1c1ccccc1)N1CCSC1=S` (stereo partly specified): the red/green cell ratio (normalised) in assay [3] was 0.94 (inactive). The normalised cell number in assay [3] (setting [21]) came out at 1.15; in [3] (setting [22]), 1.08.

As for `O=C1C=CC2=C3c4cc(O)c(O)cc4C[C@@]3(O)COC2=C1`, the red/green cell ratio (normalised) in [3] was 1.29 (inactive). Further, the normalised cell number in assay [3] (setting [21]) came to 1.07; in assay [3] (setting [22]) it was 1.38.

With `CC/C=C1C=C(/C=C/CO)C(=O)O/1`, the red/green cell ratio (normalised) in [3] was 1.01 (inactive). Moreover, the normalised cell number was 1.05 in assay [3] (setting [21]) and 1.06 in [3] (setting [22]).

For the compound `CC(C)C[C@@H](NC(=O)OCC1c2ccccc2-c2ccccc21)C(=O)O`, the inhibition in [14] is -9.47%. The score in [15] was -0.27. This compound came in with a rescue above control in [16] of 2.38. Besides, the cytochrome c release ratio in assay [17] is 0.77. In addition, the inhibition of aggregation in assay [18] was -14.3%. Further, in assay [19], the glutamate uptake change was 4.64%. In assay [20], this compound showed an aggregation suppression score of 0.0751. Further, in assay [3], the red/green cell ratio (normalised) is 0.8 (inactive). The normalised cell number in assay [3] (setting [21]) was determined as 1.21; in assay [3] (setting [22]), 0.97. Also, in assay [4], the remaining activity is 97.5% (inactive). Besides, the fold change was 0.883 (inactive) in [11] (setting [23]) and 0.962 in assay [11] (setting [24]). In addition, the cell count in assay [11] (setting [25]) is 8270; in assay [11] (setting [26]) it was 9370. In addition, the z-score in assay [13] is -0.5 (inactive).

Regarding `CC(C)=C1CC[C@]2(C)[C@@H](O)CC[C@H]3[C@](C)(Cc4c[nH]c5ccccc45)[C@@H](C)CC[C@]132`, the red/green cell ratio (normalised) in assay [3] is 0.86 (inactive). The normalised cell number in assay [3] (setting [21]) was determined as 1.09; in [3] (setting [22]), 0.94.

With `C[C@H]1C[C@H]2C(=O)O[C@H]([C@@H](C)CCCC[C@@H](C)O)C[C@@H](O)[C@H](C)C(=O)NC(Cc3ccccc3)C(=O)N2C1` (stereo partly specified), in assay [3], the red/green cell ratio (normalised) was 0.93 (inactive). Further, the normalised cell number in [3] (setting [21]) is 1.14; in assay [3] (setting [22]), 1.05.
